Measured values as given in PubChem BioAssay AID504832 (National Center for Advancing Translational Sciences (NCATS), 2011).
About 18,000 (5.8%) of roughly 310,000 compounds were called active. Another 22% or so got no clear call; they are omitted. The call rests on the fitted dose curve; in most records, active means well fitted inhibition curve with a large enough effect; inconclusive means small, poorly fitted or top-dose-only effect, or another doubt; inactive means no such curve, though single readings can be large or run the other way. This excerpt belongs to a sample that is enriched for actives.

Experiment: Primary qHTS for delayed death inhibitors of the malarial parasite plastid, 48 hour incubation
Conditions: P. falciparum luciferase growth in erythrocytes; series mostly up to 28.7 µM; activity change, negative = inhibition: at the top concentration
Procedure, shortened: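 Firefly luciferase activity from engineered P. falciparum reports growth; inhibitors lower the luminescent signal. Cultures contained 2% hematocrit erythrocytes at 0.1% final parasitemia.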
On the % scale 0 is the no-effect control and ±100 the full control effect; potency means the concentration at half of the fitted maximal effect.

| SMILES | activity change, negative = inhibition | Potency |
| --- | --- | --- |
| COc1ccc2cc(C(=O)C3CCCN(C(=O)c4sc(C)nc4C)C3)ccc2c1 (stereo not given) | -15.4% (inactive) | – |
| Cc1cccc(NC(=O)c2cccc(C(F)(F)F)c2)c1 | 18.1% (inactive) | – |
| COc1ccc(CCNC(=O)c2c(C)nn(-c3ccccc3)c2Cl)cc1 | 17.6% (inactive) | – |
| Cc1cc(-c2csc(N)n2)c(C)n1Cc1ccccc1 | – | 11.7 µM (active) |
| Cc1ccc(S(=O)(=O)N2CC(C)N(S(C)(=O)=O)C2)cc1 (stereo not given) | 8.27% (inactive) | – |
| Cn1c(=O)oc2cc(S(=O)(=O)NCCC(=O)NCc3ccccc3Cl)ccc21 | 4.72% (inactive) | – |
| Cc1ccc(C)c(NC(=O)C2CCCN2C(=O)OC(C)(C)C)c1 (stereo not given) | 22.4% (inactive) | – |
| COc1ccc(N2CCN(C(=O)CN3C(=O)COc4ccccc43)CC2)cc1 | 2.97% (inactive) | – |
| Cc1cc(Nc2ccc(C(=O)N3CCCCC3)cc2)c2cccc(C)c2n1 | 12.9% (inactive) | – |
| CCN(CC(=O)Nc1ccccc1OC)C(=O)CC1CC2CCC1C2 (stereo not given) | -19% (inactive) | – |
| Oc1ccc(/C=N/Nc2ccc(C(F)(F)F)cn2)cc1O | 25.2% (inactive) | – |
| COc1ccc(CN2CC(C(=O)NCCc3ccc(Cl)cc3)CC2=O)cc1 (stereo not given) | 12.1% (inactive) | – |
| O=C(Nc1ccc(S(=O)(=O)Nc2ccccn2)cc1)c1ccccc1 | 16.3% (inactive) | – |
| COc1ccc(C(=O)CN(C(=O)c2ccc(Cl)cc2)N2C(=O)c3ccccc3C2=O)cc1 | -2.1% (inactive) | – |
| CC(OC(=O)CN1C(=O)COc2ccccc21)C(=O)NCc1ccc(F)cc1 (stereo not given) | -14.5% (inactive) | – |
| CCc1ccccc1NC(=O)CCOc1ccccc1 | -6.71% (inactive) | – |
| CCOC(=O)C1(Cc2ccccc2C)CCCN(C(=O)CN2C(=O)CSC2=O)C1 (stereo not given) | 18% (inactive) | – |
| CCOc1cc(N2CCOCC2)c(OCC)cc1NC(=O)COc1cccc2cccnc12 | – | 3.29 µM (active) |
| CC(C)C(NC(=O)c1c(F)cccc1F)C(=O)NCc1ccncc1 (stereo not given) | 7.76% (inactive) | – |
| COCCCC1CCN(C(=O)C2CCC(=O)N(C3CCCCCC3)C2)CC1 (stereo not given) | -6.84% (inactive) | – |
| Cc1nc(Cl)c2oc3ccccc3c2n1 | -21% (inactive) | – |
| CC(C)n1cnc2c(Nc3cccc(Cl)c3)nc(N(CCO)CCCO)nc21 | – | 7.38 µM (active) |
| COc1ccc([C@@H]2[C@@H]3C(=O)N(C(C)(C)C)C(=O)[C@@H]3[C@]3(Cc4ccccc4)C(=O)N(c4cccc(Br)c4)C(=O)N23)cc1 | – | 2.62 µM (active) |
| O=c1cc(Cl)c2ccccc2n1-c1ccccc1 | -0.654% [at 0.00184 µM] (inactive) | – |
| C=CCN1CCN(C(=O)CCCc2ccccc2)CC1 | -10.1% (inactive) | – |

| SMILES | activity change, negative = inhibition | Potency |
| --- | --- | --- |
| Cc1cccc(-c2nc(CS(=O)CC(=O)NC(C)CCc3ccccc3)c(C)o2)c1 (stereo not given) | – | inactive |
| COc1ccccc1-c1cnn2c(N3CCOCC3)cc(C)nc12 | 95.7% (inactive) | – |
| COc1ccc(CCNC(=O)c2ccc3c(c2)NC(=O)C(N2CCOCC2)S3)cc1OC (stereo not given) | -14.3% (inactive) | – |
| COc1cc2c(cc1OC)C(c1cccc([N+](=O)[O-])c1)=NCC2 | -14.1% (inactive) | – |
| CC(=O)C1=C(C)NC2=C(C(=O)CC(C)(C)C2)C1C (stereo not given) | -10.5% (inactive) | – |
| Cc1c(C(=O)Nc2ccccn2)oc2ccc(Br)cc12 | 132% (inactive) | – |
| O=C(CN1C(=O)NC2(CCCCC2)C1=O)NCCc1c[nH]c2ccccc12 | -11% (inactive) | – |
| COc1cccc(CNC(=O)COc2cc(O)c3c(c2)OC(C)(C)CC3=O)c1 | 19.9% (inactive) | – |
| Cn1c(=N)n(CC(O)c2ccccc2)c2ccccc21 (stereo not given) | 80.1% (inactive) | – |
| COc1ccc(C)cc1NC(=S)N1CCOCC1 | 0.499% (inactive) | – |
| COc1ccc2nc(N3CCN(C(=O)c4ccc([N+](=O)[O-])o4)CC3)sc2c1 | – | 1.31 µM (active) |
| O=C(Nc1ccccc1N1CCCCC1)c1cccc(F)c1 | -1.23% (inactive) | – |
| O=c1c2ccccc2oc2nc(C3CCCCC3)n(Cc3ccco3)c(=O)c12 | – | 13.1 µM (active) |
| Cc1noc(C)c1COC(=O)c1cc2ccccc2cc1O | 22.6% (inactive) | – |
| COc1cc2ccccc2cc1C(=O)Nc1ccc(NC(=O)c2cccs2)cc1 | – | 11.7 µM (active) |
| CC1CC(C)CN(C(=O)C2CC(=O)N(c3ccc(F)cc3)C2)C1 (stereo not given) | 16.7% (inactive) | – |
| CCOc1ccccc1OCCCNCc1ccccc1 | -4.88% (inactive) | – |
| CC(C(=O)NC1CCCCC1)N1C(=O)c2cccc3cccc1c23 (stereo not given) | -7.22% (inactive) | – |
| CN(c1ccccc1)S(=O)(=O)c1cccc(C(=O)NNC(=O)c2ccncc2)c1 | -4.87% (inactive) | – |
| Cn1ncc(Br)c1C(=O)NC1CCCC1 | 104% (inactive) | – |
| Cc1ccccc1NC(=O)Cc1nc(COC(=O)c2ccc(C(F)(F)F)cc2)cs1 | 2.1% (inactive) | – |
| Cc1cccnc1NC(=O)Cn1c(=O)oc2ccccc21 | -5.88% (inactive) | – |
| CCN(CC)C(=O)c1nc[nH]c1C(=O)N(C)Cc1ccccc1 | 51.8% (inactive) | – |
| Cc1cc(C)c(S(=O)(=O)c2cc(F)ccc2C)c(=O)[nH]1 | 23.4% (inactive) | – |
| O=C(COC(=O)Cn1[nH]c(=O)c2ccccc2c1=O)Nc1c(Cl)cccc1C(F)(F)F | 36.6% (inactive) | – |

| SMILES | activity change, negative = inhibition | Potency |
| --- | --- | --- |
| COc1cccc(N2CC(C(=O)Nc3c(C)cccc3C)CC2=O)c1 (stereo not given) | -9.22% (inactive) | – |
| COc1cc(NC(=O)NCC2CCN(Cc3ccc(C)cc3)CC2)cc(OC)c1OC | -4.11% (inactive) | – |
| CCN1CCCC1CNc1ncnc2c1[nH]c1ccc(F)cc12 (stereo not given) | – | 2.33 µM (active) |
| O=C(c1ccc(Cl)c(S(=O)(=O)N2CCCCCC2)c1)N1CCN(c2ccc(O)cc2)CC1 | – | 13.1 µM (active) |
| CN(C)CCOc1ccc(Cl)cc1C(C)(C)C | -12.2% (inactive) | – |
| COc1cc(OC)c(C(=O)OCC(=O)N2CC(=O)Nc3ccccc32)cc1OC | -1.21% (inactive) | – |
| CC1=NCCN1S(=O)(=O)c1cccc([N+](=O)[O-])c1 | 58.3% (inactive) | – |
| CCOc1ccc(-c2nnc3ccc(SC)nn23)cc1 | 19.5% (inactive) | – |
| CC(OC(=O)c1cc2ccccc2o1)C(=O)Nc1ccc(N2CCOCC2)cc1 (stereo not given) | -9.79% (inactive) | – |
| c1ccc(-n2ncc3c(N4CCCC4)ncnc32)cc1 | 9.64% (inactive) | – |
| Cc1cc(NC(=O)C(C)SCC(=O)Nc2ccccc2N2CCCCC2)no1 (stereo not given) | – | 8.28 µM (active) |
| COc1cc(C(=O)N(C)Cc2cccc(OC)c2OC)ccc1OCC(=O)Nc1cccc(C(F)(F)F)c1 | – | 11.7 µM (active) |
| COc1ccccc1C(=O)NC(=S)Nc1ccccc1N1CCCCC1 | 42.8% (inactive) | – |
| COC(=O)c1ccccc1NC(=O)CSc1nc2c(c(=O)[nH]1)CCC2 | 20.7% (inactive) | – |
| O=C(NCCCn1ccnc1)c1ccccc1F | 10.2% (inactive) | – |
| CCOC(=O)C1=C(c2ccccc2)NC(=O)NC1c1cc(OC)c(OC)cc1OC (stereo not given) | 4.34% (inactive) | – |
| COc1ccc(CS(=O)/C(Cl)=C(/Cl)C(=O)Nc2ccc(OC)nc2)cc1 (stereo not given) | – | 9.28 µM (active) |
| COc1ccccc1N1CC(C(=O)Nc2nnc(SCC(=O)NC(C)C)s2)CC1=O (stereo not given) | 17.1% (inactive) | – |
| Cc1cccc(NC(=O)C2CCN(C(=O)NC3CCCCC3)CC2)c1 | -5.57% (inactive) | – |
| C=CCSc1ccc(S(=O)(=O)N2CCN(C)CC2)cn1 | 4.46% (inactive) | – |
| CCCc1cc(=O)[nH]c(SCC(=O)N2C(C)CCCC2C)n1 (stereo not given) | 10.6% (inactive) | – |
| COc1cccc(CNC(=O)c2cccnc2Sc2ccc(Cl)cc2)c1 | -4.1% (inactive) | – |
| CC(=O)Nc1ccc(S(=O)(=O)N2CCC(C(=O)N[C@@H](Cc3ccccc3)C(=O)O)CC2)cc1 | 15.3% (inactive) | – |
| CC(C)c1ccc(N(C(=O)c2ccco2)C(C(=O)NC2CCCC2)c2cccnc2)cc1 (stereo not given) | – | 9.28 µM (active) |
| Cc1cc(NC(=O)COc2ccccc2C#N)no1 | 209% (inactive) | – |

| SMILES | activity change, negative = inhibition | Potency |
| --- | --- | --- |
| CC(=O)NCCc1ccc(S(=O)(=O)Nc2ccc(C)c(S(=O)(=O)N3CCOCC3)c2)cc1 | 0% (inactive) | – |
| CC(=O)COc1ccc2c(-c3ccccc3)cc(=O)oc2c1 | 34.8% (inactive) | – |
| Cc1nc2nc(C)c(NS(=O)(=O)c3ccc(C(C)(C)C)cc3)c(=O)n2[nH]1 | 17.4% (inactive) | – |
| CCCc1cc(=O)oc2c(C)c(OCC(=O)Nc3ccccn3)ccc12 | -9.35% (inactive) | – |
| Cc1cccc(C)c1NC(=O)C1(N(C(=O)c2ccccn2)c2ccc(O)cc2)CCCCC1 | -0.862% (inactive) | – |
| CC(C)c1ccc2c(c1)c(SC(C)(C)C)c(CC(C)(C)C(=O)O)n2Cc1ccc(Cl)cc1 | – | 8.28 µM (active) |
| COc1ccc(-c2noc(C(C)NS(=O)(=O)c3ccc(NC(C)=O)cc3)n2)cc1 (stereo not given) | -9.21% (inactive) | – |
| O=C(NCCCn1ccnc1)Nc1ccc(Cl)cc1Cl | -10.3% (inactive) | – |
| COc1ccc(CNC(=O)CCN2C(=O)c3ccccc3C2=O)cc1 | -4.91% (inactive) | – |
| CCCCNC(=O)N1CCCC(N(C)CCc2ccc(OC)c(OC)c2)C1 (stereo not given) | -0.406% (inactive) | – |
| COc1ccc(/C=C2/C(=O)N(c3ccccc3)N=C2C)c(OC)c1 | 0% (inactive) | – |
| Cc1[nH][nH]c(=O)c1C(c1ccc2c(c1)OCO2)c1c(C)[nH][nH]c1=O | 0.59% (inactive) | – |
| CN1CCN(NC(=O)Nc2ccc(Br)cc2)CC1 | 84% (inactive) | – |
| CCOc1ccc(CNC(=O)CCC(=O)N2CCSc3ccccc32)cc1 | 10.3% (inactive) | – |
| CC(=O)N1CCc2c(sc(NC(=O)CCS(=O)(=O)c3ccccc3)c2C#N)C1 | 2.73% (inactive) | – |
| C/C(=N\N=C(N)N)c1ccc(Cl)cc1 | – | 6.57 µM (active) |
| O=C(CNCc1cccs1)Nc1cc(S(=O)(=O)N2CCCC2)ccc1Cl | -41.9% (inactive) | – |
| COc1ccc(N(CC(=O)NCc2ccc(F)cc2)C(=O)CCC(=O)Nc2nccs2)cc1 | 9.32% (inactive) | – |
| Cc1ccc(NS(=O)(=O)c2ccc(N/N=C/c3ccccc3OCC(=O)O)c([N+](=O)[O-])c2)c(C)c1 | – | 11.7 µM (active) |
| CCOCc1c(C(=O)N2CCN(Cc3ccc(Br)s3)CC2)oc2ccccc12 | – | 13.1 µM (active) |
| CCN1CCN(c2ccc(S(=O)(=O)N3CCCCC3)cc2NC(=O)c2cccc(NC(C)=O)c2)CC1 | – | 13.1 µM (active) |
| CC(C)c1ccc(N2CCN(C(=O)c3ccccc3NC(=O)/C=C(\C(=O)O)c3ccccc3)CC2)cc1 | – | 13.1 µM (active) |
| COc1ccc(N(CCC(=O)NCCc2ccccc2)S(=O)(=O)c2ccc(C)cc2C)cc1 | -3.86% (inactive) | – |
| COc1ccc(-c2cc(=O)oc3cc(OCC(=O)N[C@@H](Cc4c[nH]c5ccccc45)C(=O)O)ccc23)cc1 | 2.65% (inactive) | – |
| CSCC[C@H](NC(=O)N1CCn2c1nc1ccccc12)C(=O)NCc1ccc2c(c1)OCO2 | -12.8% (inactive) | – |
